From PubChem BioAssay AID743498 (The Scripps Research Institute Molecular Screening Center, 2014)
A number with no mark means an inactive call. Active and inactive are the calls of the source.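 Rule for the calls: active = IC50, the dose giving half inhibition, at or below 10 µM; inactive = IC50 above 10 µM.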

test: displacement of TO-PRO-1 from d(CAG) DNA duplex, late-stage follow-up, counter-screen for r(CAG) RNA repeat binder project, biochemical, fluorescence, 5'CAG/3'GTC DNA, powders, MedChem round 1 (AID 743498); settings: DNA d(CAG) repeat TO-PRO-1 dye displacement

Structure (SMILES)	IC50
Cc1c(C(=O)Nc2ccc(S(=O)(=O)Nc3ncccn3)cc2)oc2ccc(F)cc12	> 29.9 µM
CN(C)C(=O)C1CCN(C(=O)/C=C/c2cn(-c3ccccc3)nc2-c2ccccc2)CC1	> 29.9 µM
Cc1ccc(-c2nn(-c3ccccc3)cc2/C=C/C(=O)Nc2cccc(S(N)(=O)=O)c2)cc1	> 29.9 µM
O=C(/C=C/c1cn(-c2ccccc2)nc1-c1ccccc1)NCc1ccccc1	> 29.9 µM
COc1ccc(-c2nn(-c3ccccc3)cc2/C=C/C(=O)Nc2cccc(NC(C)=O)c2)cc1OC	> 29.9 µM
COC(=O)c1ccc(NC(=O)/C=C/c2cn(CCC#N)nc2-c2ccc(F)cc2)cc1	> 29.9 µM
CN(C)CCCNC(=O)/C=C/c1cn(-c2ccccc2)nc1-c1ccccc1	> 29.9 µM
CCOC(=O)N1CCC(NC(=O)/C=C/c2cn(-c3ccccc3)nc2-c2ccccc2)CC1	> 29.9 µM
NS(=O)(=O)c1ccc(NC(=O)/C=C/c2cn(-c3ccccc3)nc2-c2cccc(Cl)c2)cc1	> 29.9 µM
Cc1c(C(=O)Nc2ccc(S(=O)(=O)N(C)Cc3ccccc3)cc2)oc2ccc(F)cc12	> 29.9 µM
CCN(CC)C(=O)/C=C/c1cn(-c2ccccc2)nc1-c1ccccc1	> 29.9 µM
O=C(/C=C/c1cn(-c2ccccc2)nc1-c1ccccc1)NCCO	> 29.9 µM
CCN(c1ccccc1)S(=O)(=O)c1ccc(NC(=O)c2oc3ccc(F)cc3c2C)cc1	> 29.9 µM
Cc1c(C(=O)Nc2ccc(S(=O)(=O)NCCCN3CCOCC3)cc2)oc2ccc(F)cc12	> 29.9 µM
CNC(=O)Cc1ccc(NC(=O)/C=C/c2cn(-c3ccccc3)nc2-c2ccc(F)cc2)cc1	> 29.9 µM
NC(=O)c1cc(NC(=O)/C=C/c2cn(-c3ccccc3)nc2-c2ccc(F)cc2)c(F)cc1F	> 29.9 µM

Structure (SMILES)	IC50
O=C(/C=C/c1cn(-c2ccccc2)nc1-c1ccccc1)N1CCN(CC(=O)N2CCCC2)CC1	> 29.9 µM
N#C/C(=C/c1cn(Cc2ccccc2)nc1-c1cccnc1)C(=O)Nc1ccc(C(=O)O)cc1	> 29.9 µM
O=C(/C=C\c1cn(-c2ccccc2)nc1-c1ccc(F)cc1)Nc1ccc(C(=O)O)cc1	4.76 µM (active)
CN1C(=O)/C(=C/c2cn(-c3ccccc3)nc2-c2ccccc2)c2ccccc21	> 29.9 µM
CS(=O)(=O)Nc1cc(NC(=O)/C=C/c2cn(-c3ccccc3)nc2-c2ccccc2)ccc1F	12.2 µM
COc1ccc(-c2nn(-c3ccccc3)cc2/C=C/C(=O)Nc2ccc(C(=O)O)cc2)cc1	3.83 µM (active)
O=C(/C=C/c1cn(-c2ccccc2)nc1-c1ccccc1)NCCc1c[nH]c2ccccc12	> 29.9 µM
COc1ccc(NC(=O)/C=C/c2cn(-c3ccccc3)nc2-c2ccc(OC)cc2)cc1	> 29.9 µM
CC(=O)NS(=O)(=O)c1ccc(NC(=O)/C=C/c2cn(-c3ccccc3)nc2-c2ccccc2)cc1	3.6 µM (active)
O=C(/C=C/c1cn(-c2ccccc2)nc1-c1ccc2ccccc2c1)Nc1ccc(C(=O)O)cc1	3.53 µM (active)
Cc1ccc(-c2nn(-c3ccccc3)cc2/C=C/C(=O)Nc2ccc(S(N)(=O)=O)cc2)cc1	> 29.9 µM
CN1CCC(N(C)C(=O)/C=C/c2cn(-c3ccccc3)nc2-c2ccccc2)CC1	> 29.9 µM
N#C/C(=C/c1cn(-c2ccccc2)nc1-c1cccnc1)C(=O)Nc1ccc(C(=O)O)cc1	28.6 µM
O=C(/C=C/c1cn(-c2ccccc2)nc1-c1ccccc1)Nc1cc(S(=O)(=O)N2CCCC2)ccc1Cl	> 29.9 µM
CCN1CCN(C(=O)/C=C/c2cn(-c3ccccc3)nc2-c2ccccc2)CC1	> 29.9 µM
